FBPA Giardia inh – Giardia lamblia aldolase inhibition. A8B2U2. purified Giardia FBPA. Potency, µM (highest dose often 59.6 µM), for the others: at the highest dose activity, negative = inhibition, most hits filed as inhibitors. 290,000 compounds, 0.71% hits; further: potency means the concentration at half of the fitted maximal effect; nearly all actives have a fitted effect of over 55% in size
Target sequence (A8B2U2 whole entry, looked up): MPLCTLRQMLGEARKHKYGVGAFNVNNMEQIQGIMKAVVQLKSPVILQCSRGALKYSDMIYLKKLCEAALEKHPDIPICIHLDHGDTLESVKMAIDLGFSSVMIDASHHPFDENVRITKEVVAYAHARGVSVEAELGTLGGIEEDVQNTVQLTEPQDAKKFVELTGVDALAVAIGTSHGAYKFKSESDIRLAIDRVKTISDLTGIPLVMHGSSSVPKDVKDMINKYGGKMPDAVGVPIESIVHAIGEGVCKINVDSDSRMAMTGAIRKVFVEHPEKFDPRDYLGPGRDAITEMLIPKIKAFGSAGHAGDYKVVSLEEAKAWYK
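40 nM FBPA preincubated 10 min at RT with compound (up to 57.5 uM final), then substrate plus GAPDH/TPI/NAD/arsenate coupling and diaphorase/resazurin added. Fluorescence read after 20 min at RT, 525/598 nm.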
LASV entry inh – Lassa virus entry inhibition; Lassa virus pseudotype entry inhibition, cell reporter; Potency, µM (series often up to 37.9 µM), for the others: at the top dose activity change, negative = inhibition, hits mostly inhibitors; 300,000 compounds, 1.2% hits; calls by dose curve; tested in HEK293 cells; further: potency means the concentration at half of the fitted maximal effect; nearly all actives have a fitted effect of over 50% in size
HCV inhibitor – blocks hepatitis C virus; AID 651820; Potency, µM (doses to about 41.8 µM), without a hit: at the highest dose activity change, negative = inhibition, hits mostly inhibitors; 340,000 compounds, 3.4% hits; Huh7.5.1 HCVcc-Cre infection, luciferase reporter, 44 h; further: potency means the concentration at half of the fitted maximal effect
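Compounds are dispensed onto cells plated 4 h earlier at 1,000 per well, with HCVcc-Cre virus (about 0.5 moi) added next. Following 44 h of culture, luminescent signal is measured for 15 sec after 15 min with substrate at room temperature.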
MARV entry inh – inhibitors of Marburg virus binding or cell entry. Potency, µM (titrated, usually from 37.8 µM), without a hit: top-dose activity change, negative = inhibition, most hits filed as inhibitors. Marburg virus pseudotyped entry inhibition, cell reporter. 300,000 compounds, 1.8% hits; calls by dose curve; tested in HEK293 cells; further: potency means the concentration at half of the fitted maximal effect
HCMV inh – blocks human cytomegalovirus replication. activity change, negative = inhibition, % at 57.5 µM. HFF cells, HCMV-luciferase reporter, 72 h; hits give low values. 410,000 compounds, 4.5% hits; in the data active means activity change below about -60%; inconclusive means no clear call, values can overlap the other calls; inactive means above about -39%
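Cell-based, HFFs, 1000 cells/well, 16 h 37C; cpds in DMSO + HCMV-luc, MOI 1 PFU/cell; 72 h 37C; OneGlo luminescence after 5 min RT; norm. to buffer vs Salinomycin 10uM.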
FMDV antiviral – antivirals against foot and mouth disease virus. FMDV antiviral cell-based qHTS. Potency, µM (top dose mostly 57.9 µM), inactives show at the highest dose activity change, negative = inhibition, hits mostly inhibitors. 410,000 compounds, 1.2% hits. AID 1159524; calls by dose curve; tested in HEK293T cells; further: read-out not given here; potency means the concentration at half of the fitted maximal effect; nearly all actives have a fitted effect of over 45% in size
The depositor's hits bear a star; ? = inconclusive; / = not tested or not shown; [ ] = another dose, or the depositor's remark. An excerpt weighted towards active compounds, which were near 8.3% of everything screened. Unless noted, the call rests on the fitted dose curve; in most records, active means well fitted curve in the direction sought with a large enough effect; inconclusive means small, poorly fitted or top-dose-only effect, or another doubt; inactive means no such curve, though single readings can be large; an effect the other way counts as inactive or inconclusive. On the % scale 0 is the no-effect control and ±100 the full control effect.

SMILES | FBPA Giardia inh | LASV entry inh | HCV inhibitor | MARV entry inh | HCMV inh | FMDV antiviral
COCCCNC(=O)[C@@H](C)N1Cc2ccc(-c3cccc(F)c3)nc2C1=O | / | / | / | / | -22 | /
O=C(NCCCN1CCCC1)C1CCN(C(=O)c2cc3sccc3n2Cc2ccc(F)cc2)CC1 | -18% | 27% | 25µM* | ? | / | -17%
Cc1ccccc1CN(c1ccc(C(=O)NCCC2=CCCCC2)cc1)S(C)(=O)=O | 0% | 16µM* | 0% | ? | -3 | -25%
COC(=O)/C(=N\OCc1ccc(C#N)cc1)c1c(C)nn(C)c1C | 4% | 16% | 6% | 2%[46.1 µM] | -100* | 8%
N=c1c2c(ncn1CCCO)Oc1ccc3ccccc3c1C2c1ccccc1 (stereo not drawn) | 3% | -27% | ? | ? | 58 | -18%
CCCCCCc1cc2cc(-c3nnc(-c4cc(OC)c(OC)c(OC)c4)o3)c(=O)oc2cc1O | 0% | 3% | ? | -2% | / | 14%
Cc1ccc(F)cc1NC(=O)N1CCN(c2ccnc3cc(Cl)ccc23)CC1 | 1% | / | 3.5µM* | / | -69* | ?
CC(=O)N1c2ccc(S(=O)(=O)N3CCC(C(=O)Nc4ccc(C)cn4)CC3)cc2CC1C (stereo not drawn) | -9% | / | 11µM* | / | -80* | ?
c1ccc2c(CSc3ncnc4nc[nH]c34)cccc2c1 | -2% | ? | ? | -12%[46.1 µM] | -69* | ?
COC(=O)NC(CC(C)=O)c1ccc2c(c1)OCO2 (stereo not drawn) | -1%[12.9 µM] | / | / | / | / | /
COc1cc2c(cc1OC)C(C)N(C(=O)c1cc3ccccc3o1)CC2 (stereo not drawn) | -5% | ? | 10µM* | -27% | -29 | ?
Cc1[nH]c2ccccc2c1/C=N/O | -1% | -5% | 4% | ? | 4 | 6%
O=C(O)CN1C(=O)C=CC1=O | / | / | / | / | 30 | -12%
COCCNC(=O)CCCn1c(SCC(=O)c2ccc(F)cc2)nc2c(sc3ccccc32)c1=O | / | 23%[46.1 µM] | / | -1%[46.1 µM] | 45 | -11%
C=CCOC(=O)N[C@H](/C(C(=O)OC)=C(\C)NCc1ccccc1)c1cccc(F)c1 | -2% | / | / | ? | / | /
CC1=C(C(=O)Nc2ccc(Cl)cc2)C(c2ccccc2C)n2ncc(C(=O)Nc3ccc(C)cc3)c2N1 (stereo not drawn) | / | ? | / | 5.6µM* | -32 | -16%
Cn1c(CN2CCOCC2)nc2cc(NC(=O)COc3ccc([N+](=O)[O-])cc3)ccc21 | 4% | 3% | -18% | ? | -71* | ?
Cc1nc(N2CCN(C(=O)c3ccco3)CC2)c2c3c(sc2n1)CCC3 | 3% | ? | ? | 10µM* | -65* | ?
O=C(CCS(=O)(=O)c1nc(-c2cccs2)cc(C(F)(F)F)n1)Nc1ccc(Br)cc1 | / | -24%[46.1 µM] | / | ? | -98* | 40µM*
COc1cc(C(=O)Nc2nc(C)c(Cc3ccc4c(c3)OCO4)s2)cc(OC)c1OC | -1% | ? | 10µM* | -42% | -2 | -29%
Cc1nn2c(NCCN(C)C)c3c(nc2c1-c1ccccc1)CCCC3 | 0% | -16%[46.1 µM] | 7.1µM* | 10µM* | ? | -1%
COc1ccc(NC(=O)Cn2c(=O)n(Cc3ccccc3Cl)c(=O)c3cc(OC)c(OC)cc32)cc1OC | / | -14%[46.1 µM] | / | -12%[46.1 µM] | 18 | 5%
CCN(CC)CCCC(C)Nc1nc(C)cc(Nc2ccc3nc(C)cc(N)c3c2)n1 (stereo not drawn) | -10% | / | / | / | / | /
CC(C)c1ccc(C(=O)NCCCN2CCN(CCCNC(=O)c3ccc(C(C)C)cc3)CC2)cc1 | 0% | 11µM* | ? | ? | -80* | ?
O=C(COc1ccccc1F)NC1CCN(Cc2ccccc2)CC1 | 6% | -18% | 8% | -1% | 3 | -2%
SMILES | FBPA Giardia inh | LASV entry inh | HCV inhibitor | MARV entry inh | HCMV inh | FMDV antiviral
Nc1nnc(SCc2ccc(Cl)cc2)s1 | -3% | 17% | 6% | 6% | -15 | -10%
O=C(Cc1cccs1)N/N=C\c1ccc([N+](=O)[O-])s1 | -6% | / | ? | / | -10 | 22%
O=C(Nc1cccc(F)c1)N1CCCC2(CCN(C(=O)c3cc(C(F)(F)F)cc(C(F)(F)F)c3)CC2)C1 | -2% | / | / | / | / | -5%
Cc1cccc(NC(=O)Nc2ccc([N+](=O)[O-])cc2)n1 | 2% | / | -11% | / | -62* | 29%
O=C(NCc1cccnc1)c1cccc(S(=O)(=O)N2CCCC2)c1 | 1% | 6% | -5% | 17%[46.1 µM] | -11 | 21%
O=C(CSc1ccc2ccccc2n1)N/N=C/c1ccccc1O | -6% | / | ? | / | -100* | 11%
CCn1c(C)c(C)c2cc(C(=O)N3CCc4ccccc4C3)ccc21 | 4% | / | ? | / | -85* | -13%
Cc1ccc(NC(=S)N2CCN(c3ccccn3)CC2)c(C)c1 | 0% | / | 2% | / | -31 | -17%
Nc1nc(CCl)nc(Nc2ccccc2)n1 | -17% | / | ? | / | -91* | 38%
CN(c1ccc(C(=O)Nc2ccc(Cl)cn2)cc1)S(=O)(=O)c1ccccc1 | -27% | / | 11µM* | / | -66* | ?
CCOc1ccccc1-c1nc(-c2ccc(-c3ccccc3)nc2OCC)no1 | / | ? | / | ? | -5 | -15%
CC(C)N(Cc1ccccc1)S(=O)(=O)c1ccc(N2CCCCS2(=O)=O)cc1 | / | ? | / | / | -32 | ?
N=c1ccn(Cc2ccc(Cl)cc2Cl)cc1 | 3% | ? | 2.8µM* | -12% | -97* | ?
COC(=O)CCCN1C(=O)c2cccc3cccc(c23)C1=O | 2% | 29% | -5% | ? | -11 | 39%
COc1ccc2c(c1)c(C)cc[n+]2Cc1ccccc1 | -9% | / | -17% | / | -85* | ?
COC(=O)C1=C(C)N(CCc2cc(OC)c(OC)c(OC)c2)C(=O)NC1c1ccc(Br)cc1 (stereo not drawn) | / | -3%[14.3 µM] | / | 2%[14.2 µM] | / | /
O=C(CSC1=Nc2ccccc2C2=NC(Cc3c[nH]c4ccccc34)C(=O)N12)NC1CCCCC1 (stereo not drawn) | -23% | ? | -27% | -5% | 29 | 12%
CCOC(=O)c1c(NC(=O)CN2CCCCC2)sc(C)c1C | 0% | / | -24% | / | -4 | -27%
COc1ccc(-n2c(C)c([N+](=O)[O-])c3ccc(O)c(CN(C)C)c32)cc1 | 8% | -24% | -30% | ? | -92* | -28%
Cc1nn(-c2ccc(N3CCCC3)nn2)c(C)c1CCC(=O)N1CCN(c2ccccc2F)CC1 | / | -1%[46.1 µM] | / | / | -62* | -15%

Screening results from PubChem BioAssay.
